According to PubChem BioAssay AID624330 (Southern Research Specialized Biocontainment Screening …, 2012):
The whole screen tested about 340,000 compounds, of which about 2,100 (0.62%) were called active.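 How the source made its calls: active means first-screen hits whose inhibition reached a set limit at any dose in the follow-up dose series; inconclusive means inhibition above the set first-screen limit but never retested; inactive means the rest.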 The list is a sample of the results. Measured potencies and affinities stand elsewhere.

Molecular target: Rac GTPase-activating protein 1 (Homo sapiens) (UniProt Q9H0H5)
Sequence (Q9H0H5 whole entry, looked up): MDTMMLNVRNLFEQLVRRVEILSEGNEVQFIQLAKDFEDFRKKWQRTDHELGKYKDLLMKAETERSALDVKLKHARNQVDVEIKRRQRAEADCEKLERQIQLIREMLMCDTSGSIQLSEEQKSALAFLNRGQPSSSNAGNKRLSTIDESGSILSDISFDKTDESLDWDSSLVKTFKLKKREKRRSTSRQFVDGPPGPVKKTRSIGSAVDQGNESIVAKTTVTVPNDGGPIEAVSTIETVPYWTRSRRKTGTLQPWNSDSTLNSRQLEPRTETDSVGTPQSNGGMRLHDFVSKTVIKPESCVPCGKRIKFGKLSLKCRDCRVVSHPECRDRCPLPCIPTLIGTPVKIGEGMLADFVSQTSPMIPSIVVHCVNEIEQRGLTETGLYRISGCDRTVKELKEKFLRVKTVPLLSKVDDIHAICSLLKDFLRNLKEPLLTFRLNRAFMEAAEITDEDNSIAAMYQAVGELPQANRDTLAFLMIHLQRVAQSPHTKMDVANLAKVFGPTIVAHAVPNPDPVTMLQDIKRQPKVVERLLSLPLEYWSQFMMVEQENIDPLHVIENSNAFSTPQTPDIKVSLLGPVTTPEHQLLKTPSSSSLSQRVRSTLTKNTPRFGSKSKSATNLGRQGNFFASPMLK
Experiment: MgcRacGAP GTPase-activating activity inhibitors, confirmation, biochemical, ADP Hunter fluorescence, primary and confirmatory (AID 624330);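 further: fluorescence reports GDP produced by GAP-driven GTP hydrolysis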
Conditions: MgcRacGAP-stimulated Rac1 GTP hydrolysis, at 30 µM, stronger effect = higher value, GST-tagged Rac1 F28L mutant substrate

inhibition, inactive:
O=C(CN(c1ccccn1)S(=O)(=O)c1ccccc1)N/N=C/c1cccc([N+](=O)[O-])c1 6.03%
CC(NC(=O)C1CCN(c2nnc(N3CCCC3=O)s2)CC1)c1ccccc1 (stereo not drawn) 1.18%
Cc1nn(-c2cc(C(F)(F)F)ccc2Cl)c2nc(C(F)(F)F)[nH]c(=O)c12 6.22%
CCN1C(=O)CC(N2CCN(c3cccc(OC)c3)CC2)C1=O (stereo not drawn) 7.87%
COc1cc(OC)c(OC)cc1CN1CCN(Cc2cccc(F)c2)CC1 9.82%
CC(C(=O)N(C)Cc1cccc(F)c1)N1CCN(S(=O)(=O)c2ccc3c(c2)OCCCO3)CC1 (stereo not drawn) 4.74%
COc1ccc(CN2CCN(c3ncccn3)CC2)c(OC)c1 9.88%
COc1cc(CN2CCN(Cc3ccc(C)cc3)CC2)c([N+](=O)[O-])cc1OC 31.1%
COc1ccc(CN2CCN(S(=O)(=O)c3ccc(F)cc3)CC2)cc1OC 19.8%
COc1cc(CN2CCN(Cc3ccc([N+](=O)[O-])cc3)CC2)c([N+](=O)[O-])cc1OC 28.4%
COc1ccc(CN2CCN(C(C)C(=O)N3CCc4ccccc43)CC2)cc1OC (stereo not drawn) 7.8%
COc1ccc(CN2CCN(c3ccccc3OC)CC2)c(OC)c1 25.9%
CC(NCC(c1ccco1)N1CCCCC1)C(=O)NC1CCCC1 (stereo not drawn) 6.01%
Cc1[nH]ccc(=O)c1OCc1ccc(Cl)cc1 8.17%
CCCSc1nnc2c(n1)OC(c1cccn1C)N(C(C)=O)c1ccccc1-2 (stereo not drawn) 7.61%
Cc1cccc(NC(=O)Nc2cnccn2)c1C 7.34%
COc1cc(C(=O)NC2CCCC2)c(Br)c(OC)c1OC 11.2%
Cc1ccc(C(CNS(=O)(=O)c2ccc(F)cc2)N2CCN(C)CC2)cc1 (stereo not drawn) 3.73%
C#CCOCCOCCOCCNc1nc(N2CCN(C(=O)[C@H]([C@@H](C)O)n3cc(CCCCN)nn3)CC2)nc(N2CCN(C(=O)[C@H](C)n3cc(CCCN=C(N)N)nn3)CC2)n1 6.19%
CCOc1ncccc1C(=O)OCC(=O)c1ccc(OC)c(OC)c1 2%
CCCN1CCC(N(CCc2ccccc2)Cc2ccccc2)CC1 -10%
COc1cccc(CN2CCC(N(CCc3ccccc3)Cc3ccccc3)CC2)c1OC 22.3%
CSc1nnc(-c2ccc(S(=O)(=O)N3CCCCC3)cc2)o1 1%
CCC(C)c1ccccc1NC(=O)C(C)OC(=O)c1ccco1 (stereo not drawn) 1.05%
O=c1c(Cc2c(F)cccc2Cl)c(O)ccn1CC1CCCO1 (stereo not drawn) -2.7%
CCOC(=O)CCc1c(C)nc2cc(-c3ccc(Cl)cc3)[nH]n2c1=O -6.3%
O=C(CCNC(=O)c1ccco1)Nc1ccc(SC(F)F)cc1 -1.92%
Cc1nnc(SCC(=O)N2CCN(c3ccccc3)CC2)n1C1CC1 5.61%
COc1ccc(N2CCN(C(=O)CSc3nnnn3C3CC3)CC2)cc1 16.6%
O=C(CSc1nnnn1C1CC1)N1CCN(c2cccc(Cl)c2)CC1 6.11%
COc1ccc(N2CCN(C(=O)CSc3nnc(C4CC4)n3C3CC3)CC2)cc1 24.3%
C[C@@H]1[C@H]2CCCC[C@H]2CN(C(=O)OC(C)(C)C)[C@@H]1CC(=O)c1ccccc1 12.5%
COc1ccc(CN2CCS(=O)(=O)CC2)cc1OC -1.72%
CCOC(=O)C1CCCN(S(=O)(=O)c2ccc(Cl)nc2)C1 (stereo not drawn) 0.62%
CCC(=O)c1ccccc1OCCN1C(=O)NC(C)(C)C1=O 3.57%
Cc1ccccc1CNCc1ccc2c(c1)OCO2 25.3%
Clc1ccccc1CNCc1ccncc1 -5.2%
Cc1ccc(CNCc2ccccc2Cl)cc1 3.27%
Fc1ccccc1CNCc1ccc2c(c1)OCO2 6.19%
CC1=C(C(=O)NC(C)CCc2ccccc2)C2(CCC(C)CC2)OC1=O (stereo not drawn) 9.85%
O=C(C[n+]1cccc(/C=N/O)c1)N(Cc1ccccc1)Cc1ccccc1 2.39%
COc1ccc(CCNC(=O)CSc2n[nH]c(N)n2)cc1 9.27%
Cc1csc(=O)n1CCC(=O)OCC(=O)Nc1ccc(S(N)(=O)=O)cc1 6.26%
O=C(CCN1C(=O)[C@@H]2Cc3ccccc3CN2C1=O)NCc1ccccc1Cl 13.7%
CCOc1ccc(S(=O)(=O)N2CCCC(C(=O)Nc3ccccc3)C2)cc1 (stereo not drawn) 4.61%
CCN(c1ccc(NC(=O)COC(=O)CCc2cc(OC)c(OC)c(OC)c2)cc1)C(C)C 14.8%
COc1ccccc1/C=C(/C(=O)OCC(=O)Nc1ccccc1C)c1ccccc1 8.5%
CCc1ccc(NC(=O)COC(=O)/C(=C/c2ccccc2OC)c2ccccc2)cc1 -0.32%
COc1cc(CC(=O)OCC(=O)Nc2ccc([N+](=O)[O-])cc2)cc(OC)c1OC 13.3%
COc1cc(CC(=O)OCC(=O)Nc2ccc3c(c2)OCO3)cc(OC)c1OC 12.4%
CCN(CC)S(=O)(=O)c1ccc(NC(=O)COC(=O)CCc2cc(OC)c(OC)c(OC)c2)cc1 1.83%
COc1ccc(NC(C)=O)cc1C 16.4%
COCc1cc(C)n(CC(=O)Nc2ccc(N3CCOCC3)cc2)c(=O)c1C#N 1.03%
Nc1c(C(=O)c2cccs2)oc2ccccc12 6.17%
Cc1ccc(C(=O)OCc2nnc(-c3ccccc3)o2)o1 6.62%
COCCCn1c(=S)[nH]c2c(sc3ccccc32)c1=O 21%
O=c1c2ccccc2[nH]c(=S)n1CCCN1CCOCC1 4.66%
CCN(CC)S(=O)(=O)c1cc(C(=O)OCC(=O)Nc2ccc(-c3nc4ccc(C)cc4s3)cc2)ccc1F 4.33%
CC(=O)Nc1nc2c(s1)CCc1ccccc1-2 8.9%
Nc1nc2c(s1)COc1ccccc1-2 4.85%
COc1ccc2c(c1)-c1nc(NC(=O)c3ccco3)sc1CC2 8.71%
COc1ccc2c(c1)-c1nc(NC(=O)c3cccs3)sc1CC2 8.83%
CCC(=O)N1CCN(c2ccc(NC(=O)COc3ccc(CC)cc3)cc2)CC1 3.4%
CCc1ccc(N2CCN(C(=O)N3CCOCC3)CC2)cc1 7.01%
O=S(=O)(c1ccc(NCc2ccccc2)cc1)N1CCOCC1 5.28%
CC(=O)c1ccc(N2CCN(C(=O)Nc3ccc(C(C)C)cc3)CC2)cc1 6.75%
CC(=O)N1CCN(c2ccc(NCc3ccc(C)s3)cc2)CC1 30.4%
c1cc(CNc2ccc(N3CCOCC3)cc2)ccn1 13.9%
CC(=O)N1CCN(c2ccc(NC(=O)c3ccc(Cl)cc3)cc2)CC1 4.31%
Cc1ccc(CNc2ccc(N3CCOCC3)c(C(=O)O)c2)s1 6.12%
Cc1cc(=O)[nH]c(NN=C2C3CC4CC(C3)CC2C4)n1 -3.7%
CS(=O)(=O)NNC(=O)C1Cc2c(ccc3ccccc23)O1 (stereo not drawn) 8.23%
CC1CCCC(C)N1CCNC(=O)Nc1ccc(Cl)cc1 (stereo not drawn) 6.73%
COc1ccc(NC(=O)C2CCN(C(=O)[C@@H]3Cc4ccccc4CN3)CC2)cc1 -3.28%
O=C(OCc1ccccc1)/C(=C/c1cccc2ccccc12)NC(=O)c1ccccc1 4.32%
N#CC1=C(c2ccc(-c3ccccc3)cc2)COC1=O 7.38%
CC(C)c1ccc(S(=O)(=O)Nc2ccc(N3CCOCC3)cc2)cc1 8.59%
CC(C)c1ccc(C(=O)Nc2ccc(N3CCOCC3)cc2)cc1 7.63%
CC(=O)N1CCN(c2ccc(NC(=O)c3ccccc3)cc2)CC1 11.9%
CCc1ccc(NC(=O)N2CCN(c3ccc(F)cc3)CC2)cc1 2.99%
CC(=O)N1CCN(c2ccc(NC(=O)C(c3ccccc3)c3ccccc3)cc2)CC1 3.06%
CCc1ccc(NC2CC(=O)N(c3ccc(OC)cc3OC)C2=O)cc1 (stereo not drawn) 4.67%
COc1cccc(N2C(=O)CC(Nc3ccc(N4CCOCC4)cc3)C2=O)c1 (stereo not drawn) 20.1%
CC(=O)N1CCN(c2ccc(NC(=O)c3ccc(F)cc3)cc2)CC1 13.2%
O=C(CSc1nnc(-c2cccnc2)o1)Nc1ccc(F)cc1 13.2%
Clc1nc(-c2ccccc2)c2ccccc2n1 10.5%
CC(=O)c1cc(Cc2csc(C(C)=O)c2)cs1 1.28%
CN(C(=O)COC(=O)c1cccs1)c1c(N)n(Cc2ccccc2)c(=O)[nH]c1=O 4.09%
Cc1cc(=O)oc2c3c(cc(OCC(=O)NC(Cc4ccc(Cl)cc4)C(=O)O)c12)OC(C)(C)CC3 (stereo not drawn) 6.3%
O=C(NCc1ccccc1)NC(=O)c1ccncc1 8.08%
O=C1NC(=S)NC1Cc1ccc(O)cc1 (stereo not drawn) 7.3%
CCn1ccnc1CN1CCCCC1C(=O)Nc1ccc(Oc2cccnc2)cc1 (stereo not drawn) 10.9%
CC(=O)Nc1ccc(NCc2cccs2)cc1 31.6%
O=C(O)c1ccc(NCc2cccs2)cc1 -0.42%
O=C1CC(Nc2ccc(N3CCOCC3)cc2)C(=O)N1CCc1ccccc1 (stereo not drawn) 14.7%
Cc1cccc(CNc2ccc(S(=O)(=O)N3CCCCC3)cc2)c1 2.94%
O=C1CC(Nc2ccccc2)C(=O)N1Cc1ccccc1 (stereo not drawn) 7.76%
CC(=O)N1CCN(c2ccc(NC(=O)c3cccc(C)c3)cc2)CC1 -9.43%
